# Where a name gives a salt, the structure may show the parent alone. In all, about 5,800 compounds went through this assay and about 620 (11%) showed activity. The entries come from a sample that favours actives as a whole. Unmarked numbers belong to inactive results.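 Rule for the calls: active = score above a cut-off or among the top three wells of a plate; in these data no inactive exceeds 0.85.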
# Test system: primary human hepatic stellate cells (donor 1)
# Test: scaled lipid accumulation score (0 = DMSO-like, 1 = nortriptyline-like); higher = stronger HSC inactivation (lipid re-accumulation), active = hit call of the paper
# Settings: 48 h
# [1] = library stock concentration: 1 mM
# [2] = library stock concentration: 10 mM
# [3] = library stock concentration: 100 uM
smiles,measurement,setting,value
c1cc(N2CCNCC2)c2cc[nH]c2c1 [4-(1-piperazinyl)-1H-Indole (hydrochloride)],scaled lipid accumulation score,[1],≤ 0
CNCCCCCCN(C)N(O)N=O,scaled lipid accumulation score,[1],0.005
OC1CCCCC1N1CCC(c2ccccc2)CC1 (stereo not given),scaled lipid accumulation score,[2],≤ 0
OC1CCCCC1N1CCC(c2ccccc2)CC1 (stereo not given) [Vesamicol hydrochloride],scaled lipid accumulation score,library stock concentration: 6.8 mM,≤ 0
same,scaled lipid accumulation score,[2],≤ -0.027
NC(=O)C[S@@+]([O-])C(c1ccccc1)c1ccccc1,scaled lipid accumulation score,[2],≤ 0
CCCCC[C@@H](/C=C/C=C\C/C=C\C/C=C\CCCC(=O)O)OO,scaled lipid accumulation score,[3],≤ -0.01
CCCCC/C=C\C/C=C\C/C=C\C/C=C\CCCC(=O)Nc1cccc(O)c1 [N-(3-hydroxyphenyl)-Arachidonoyl amide],scaled lipid accumulation score,[1],0.053
CCN(CC)CCOC(=O)C(O)(c1ccccc1)c1ccccc1,scaled lipid accumulation score,[2],≤ 0
CCCCC/C=C\C/C=C\C/C=C\C/C=C\CCCC(=O)NCCF [Arachidonoyl-2'-Fluoroethylamide],scaled lipid accumulation score,[1],≤ 0
CCCN1CCc2cccc3c2[C@H]1Cc1ccc(O)c(O)c1-3 [R(-)-Propylnorapomorphine hydrochloride],scaled lipid accumulation score,[2],≤ -0.038
"CCCCCCCCCC(=O)OC[C@H](COP(=O)([O-])OCC[N+](C)(C)C)OC(=O)CCCCCCCCC [1,2-Didecanoyl PC]",scaled lipid accumulation score,[1],≤ 0
S=C=Nc1cccc(C2(N3CCCCC3)CCCCC2)c1 [Metaphit],scaled lipid accumulation score,[2],0.949 (active)
c1ccc2sc(C3(N4CCCCC4)CCCCC3)cc2c1 [BTCP hydrochloride],scaled lipid accumulation score,[2],0.74
c1ccc2sc(C3(N4CCCCC4)CCCCC3)cc2c1 [BTCP maleate],scaled lipid accumulation score,[2],0.248
COC(=O)[C@@H](N)CCCNC(=N)N[N+](=O)[O-] [L-NAME hydrochloride],scaled lipid accumulation score,[2],≤ 0
COC(=O)[C@@H](N)CCCNC(=N)N[N+](=O)[O-],scaled lipid accumulation score,library stock concentration: 21.4 mM,≤ -0.012
COC(=O)[C@@H](N)CCCNC(=N)N[N+](=O)[O-] [NG-Nitro-L-arginine methyl ester hydrochloride],scaled lipid accumulation score,[2],0.047
COC(=O)[C@@H](N)CCCNC(=N)N[N+](=O)[O-] [L-NAME (hydrochloride)],scaled lipid accumulation score,[1],≤ 0
"c1cc2ccsc2c(N2CCNCC2)n1 [7-Piperazin-1-yl-thieno[2,3-c] Pyridine (hydrochloride)]",scaled lipid accumulation score,[1],≤ 0
c1cc(N2CCNCC2)c2cnccc2c1 [8-piperazin-1-yl-Isoquinoline (hydrochloride)],scaled lipid accumulation score,[1],0.005
Oc1ccc2c3c1O[C@H]1[C@@H](O)CC[C@@]4(O)[C@@H](C2)N(CC2CCC2)CC[C@]314 [Nalbuphine hydrochloride],scaled lipid accumulation score,,≤ 0
same,scaled lipid accumulation score,library stock concentration: 5.1 mM,0.02
same,scaled lipid accumulation score,[2],≤ 0
CS(=O)(=O)O.Oc1ccc2c3c1O[C@H]1c4oc5ccccc5c4C[C@@]4(O)C(C2)N(CC2CC2)CCC314 (stereo not given in full) [Naltriben methanesulfonate],scaled lipid accumulation score,[2],1.11 (active)
Oc1ccc2c3c1O[C@H]1c4c(c5ccccc5n4Cc4ccccc4)C[C@@]4(O)C(C2)N(CC2CC2)CC[C@]314 [N-Benzylnaltrindole hydrochloride],scaled lipid accumulation score,[2],0.77
NC(N)=Nc1ccc2[nH]c3c(c2c1)C[C@@]1(O)[C@H]2Cc4ccc(O)c5c4[C@@]1(CCN2CC1CC1)[C@H]3O5 [Guanidinyl-naltrindole di-trifluoroacetate],scaled lipid accumulation score,[2],≤ -0.07
Oc1ccc2c3c1O[C@H]1[C@@H](O)CC[C@@]4(O)[C@@H](C2)N(CC2CCC2)CC[C@]314 [Nalbuphine],scaled lipid accumulation score,[2],0.075
NC(N)=Nc1ccc2[nH]c3c(c2c1)C[C@@]1(O)[C@H]2Cc4ccc(O)c5c4[C@@]1(CCN2CC1CC1)[C@H]3O5 [GNTI dihydrochloride],scaled lipid accumulation score,[2],≤ -0.006
CS(=O)(=O)O.Oc1ccc2c3c1O[C@H]1c4oc5ccccc5c4C[C@@]4(O)C(C2)N(CC2CC2)CC[C@]314 [Naltriben mesylate],scaled lipid accumulation score,[2],1.27 (active)
Oc1ccc2c3c1O[C@H]1c4oc5ccccc5c4C[C@@]4(O)[C@@H](C2)N(CC2CC2)CC[C@]314 [Naltriben mesylate],scaled lipid accumulation score,library stock concentration: 4.8 mM,0.403
NNCc1ccccc1 [Benzylhydrazine hydrochloride],scaled lipid accumulation score,[2],0.294
C[C@@H]1NCCc2cc(O)c(O)cc21 [Salsolinol hydrobromide],scaled lipid accumulation score,,≤ 0
C#CC(C)(O)CC (stereo not given),scaled lipid accumulation score,[2],≤ 0
Cc1nnc2n1-c1ccc(Cl)cc1C(c1ccccc1)=NC2 [Alprazolam],scaled lipid accumulation score,[2],≤ 0
Cc1ncc2n1-c1ccc(Cl)cc1C(c1ccccc1F)=NC2,scaled lipid accumulation score,[2],≤ 0
CCCCC/C=C\C=C\[C@H](CCCCCCCC(=O)O)OO,scaled lipid accumulation score,[3],≤ -0.021
C=C1[C@@H](O)[C@@H]2O[C@]3(CC[C@H](/C=C/[C@@H](C)[C@@H]4CC(C)=C[C@@]5(O[C@H](C[C@@](C)(O)C(=O)O)CC[C@H]5O)O4)O3)CC[C@H]2O[C@@H]1[C@@H](O)C[C@H](C)[C@H]1O[C@@]2(CCCCO2)CC[C@H]1C [Okadaic acid],scaled lipid accumulation score,library stock concentration: 600 uM,0.393
COC1=CC(=O)O[C@@H](/C=C/c2ccccc2)C1 [Kawain],scaled lipid accumulation score,,0.119
COC1=CC(=O)O[C@@H](/C=C/c2ccccc2)C1 (racemic) [Kavain (+/-)],scaled lipid accumulation score,library stock concentration: 21.7 mM,0.117
